# Target: Glucose transporter (Leishmania mexicana) (UniProt O61059)
# Test: ST_JUDE_LEISH: Cytotoxicity at 2uM final concentration against transgenic Leishmania Mexicana promastigotes LmGT2 that are glucose transport deficient and complemented with the L. Mexicana glucose transporter 2. Activity is measured by DNA content using SYBR green in vitro
# Format: functional
row,SMILES,inhibition
1,CCC1CN2CCc3c([nH]c4ccccc34)C2CC1CC1=NCCc2c1[nH]c1ccccc21 (stereo not given),2.74%
2,O=C(/C=C/c1ccc(C(F)(F)F)cc1)N1CCc2cc3nccc(N4CCN5CCC[C@H]5C4)c3cc21,0.92%
3,NC(=O)c1ccsc1NC(=O)CNC(c1ccccc1)c1ccc(Cl)cc1 (stereo not given),1.74%
4,CCCC(=O)NC(c1cccs1)c1cc(Cl)c2cccnc2c1O (stereo not given),-0.61%
5,CCc1c(CCNCCCCCCNCCc2ccc(OC)c(OC)c2C)ccc(OC)c1OC,12.1%
6,CS(=O)(=O)NCCCNCc1cccc(-c2ccc(-c3nc4cc(C(F)(F)F)ccc4[nH]3)cc2)c1,0.95%
7,COc1cc2c(cc1O)[C@@H]1[C@H](O)[C@@H](O)C=C3CCN(C2)[C@H]31,1.58%
8,Cc1cc(=O)c(-c2ccc(Oc3ccc(C(F)(F)F)cc3)cc2)c(C)n1O,-1.9%
9,CCNc1cc(C(=O)N[C@@H](Cc2ccccc2)[C@H](O)CNCc2cccc(OC)c2C)cc(N2CCCCS2(=O)=O)c1,2.02%
10,CCN1CCN(c2ccc(Nc3c4ccccc4nc4ccccc34)cc2)CC1,2.24%
11,COc1ccc(C(=O)CCC(=O)N(CCSC(C)(C)C)Cc2ccc(-c3ccc(CNCCc4ccc(S(C)(=O)=O)cc4)cn3)cc2)cc1F,7.07%
12,Cc1cc(C)c(-c2n[nH]c3c2C(c2cccc(Cl)c2)N(Cc2ccco2)C3=O)c(O)c1 (stereo not given),1.37%
13,O=C(NCCNc1ccnc(NCc2ccc(F)cc2)n1)c1cc2ccccc2s1,-0.4%
14,COc1ccc2nc(N)nc(C)c2c1,2.78%
15,CCCn1cc2c(ccc3nc(N)nc(N)c32)n1,0.23%
16,CN(C)c1cc(NC(=O)Nc2ccc(SC(F)(F)F)cc2)c2ccccc2n1,0.58%
17,Fc1cccc(COc2ccc(Nc3ncnc4sc(C#CCNC5CCCC5)cc34)cc2Cl)c1,2.47%
18,O=C(c1ccc(-c2cnc3[nH]cc(-c4ccc(C(=O)N5CCOCC5)cc4)c3c2)cc1)N1CCOCC1,-1.88%
19,Cc1cc(N[C@@H](Cc2ccccc2)C(=O)NC2CCCC2)nc(NCCCOC(C)C)n1,0.61%
20,N#Cc1ccc2c(c1)CCN(CCC1CCC(NC(=O)c3ccc(-c4ccccn4)s3)CC1)CC2 (stereo not given),9.9%

row,SMILES,inhibition
1,COc1ccc2nccc([C@@H](O)CN3CCC(NC(=O)c4ccc5nc(-n6cccc6)sc5c4)CC3)c2c1,4.22%
2,CC(C)(C)CCN1CCC(NC(=O)c2ccc(-c3cccc(C(F)(F)F)c3)s2)CC1,3.83%
3,CC(C)CCN1CCC(Oc2ccc(NC(=O)c3ccsc3)cc2Cl)CC1,1.45%
4,O=C(Nc1ccc(C(F)(F)F)cc1)c1cccc(S(=O)(=O)NCC2CCCN(CC3CCCCC3)C2)c1 (stereo not given),0.02%
5,Cc1cccc2nc(-c3cccc(-c4cccc(NC(=O)c5ccc(C(N)=O)cc5)c4)c3)[nH]c12,1.3%
6,COc1cc(Cc2cnc(N)nc2N)cc(OCCNC(=O)OCc2ccccc2)c1OC,-1.22%
7,CCCNCc1ccc(-c2ccc(CN(C(=O)c3nn(-c4ccccc4)nc3C)C(C)CN(C)C)cc2)nc1 (stereo not given),6.31%
8,Cc1noc(-c2ccc3c(c2)CCN(CCC2CCC(NC(=O)c4cc5ccccc5[nH]4)CC2)CC3)n1 (stereo not given),1.98%
9,CCOC(=O)c1ccc(NC(=O)Nc2ccc(-c3ccc(-c4nc5cc(C(F)(F)F)ccc5[nH]4)cc3)cc2)cc1,1.54%
10,CC1CCCCC1N(C)C1CCN(CCCNC(=O)C=Cc2ccccc2Cl)CC1 (stereo not given),-0.58%
11,COc1ccc(Cc2cnc(N)nc2N)cc1OCCCOc1ccccc1,-0.52%
12,CNC(=O)c1nc(-c2ccccc2)[nH]c1NC(C)=O,2.17%
13,N#Cc1cccc(NC(=O)Nc2cccc(-c3cccc(-c4nc5cc(F)ccc5[nH]4)c3)c2)c1,8.96%
14,COc1cc(Cc2cnc(N)nc2N)c2c(c1OC)OC(C)(C)C=C2,4.87%
15,CCc1nc2nc(C)cc(Nc3ccc4c(c3)OCCO4)n2n1,-3.9%
16,COc1cccc(C2CCN(CCN3CCC(CNC(=O)c4ccc(-c5ccc(C(F)(F)F)cc5)cc4)CC3)CC2)c1,1.17%
17,Cc1sc2ncnc(Sc3nnc(N)s3)c2c1C,1.09%
18,Cc1cc(=O)[nH]c(-n2nc(C)cc2NC(=O)C2(c3ccc(Cl)cc3)CCCC2)n1,53.5%
19,COc1ccc(C2CC(c3ccccc3)=NN2C(=O)c2ccc(Br)o2)cc1 (stereo not given),0.09%
20,COc1ccc(O)c(Cc2cnc3nc(N)nc(N)c3c2C)c1,11.4%
